In the library only some 2.9% were active in any assay of this set; here they are far more common.
D3 antag – antagonists of human D3 dopamine receptor | P35462 | D3R cells, DiscoveRx beta-arrestin luminescence, antagonist mode; hits give low values | max response, negative = inhibition, % | actives 2.5% (n = 360,000) | AID 652054; in the data active = max response below about -50%; inconclusive = no clear call, values can overlap the other calls; note: % is set by controls: 0 for no effect and ±100 for the full control effect
Target sequence (P35462 whole entry, looked up): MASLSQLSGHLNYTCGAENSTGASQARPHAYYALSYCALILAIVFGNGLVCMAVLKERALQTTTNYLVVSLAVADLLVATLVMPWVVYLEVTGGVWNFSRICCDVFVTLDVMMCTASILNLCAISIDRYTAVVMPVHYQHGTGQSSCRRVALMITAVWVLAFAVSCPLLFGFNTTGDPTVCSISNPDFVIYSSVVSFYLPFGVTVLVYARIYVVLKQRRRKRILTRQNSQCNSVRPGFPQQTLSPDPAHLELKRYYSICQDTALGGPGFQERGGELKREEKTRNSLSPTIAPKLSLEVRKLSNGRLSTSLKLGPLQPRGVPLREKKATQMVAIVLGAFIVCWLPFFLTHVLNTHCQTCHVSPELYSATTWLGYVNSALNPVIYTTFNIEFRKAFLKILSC
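Cells plated overnight at 1500 cells/well, then exposed to library compounds with dopamine controls for 90 minutes at 37 degrees C. DiscoveRx reagent added for 30–60 minutes at room temperature; luminescence read, quantitative HTS format.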
a7 integrin act – activators of alpha7 integrin expression for muscular dystrophy; actives 0.064% (n = 350,000); Potency, µM (series often up to 38.3 µM), without a hit: at the top dose activation, most hits filed as activators; alpha7betagal myoblasts, beta-gal FDG fluorescence, 48 h;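 note: potency is the fitted concentration of half-maximal effect; 100% = response of the positive control SU9516; nearly all actives have a fitted effect of over 60% in size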
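alpha7betagal+/- myoblasts (passage 13, 250/well) treated 48 h at 37C with compounds at 1:260 dilution of DMSO stock. Lysed, then beta-galactosidase activity read as FDG fluorescence (ex 480/em 540) after 30 min, with pre-read for autofluorescence.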
mIDH1 inhibitor – blocks human mutant IDH1 R132H enzyme | O75874 | IDH1-R132H enzyme, NADPH consumption, diaphorase/resazurin fluorescence | Potency, µM (titrated, usually from 76.6 µM), for inactives: at the highest dose activity change, negative = inhibition, hits mostly inhibitors | actives 0.093% (n = 390,000) | AID 602179; note: potency is the fitted concentration of half-maximal effect; % is set by controls: 0 for no effect and ±100 for the full control effect; nearly all actives have a fitted effect of over 65% in size
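IDH1-R132H (0.5 ug/mL) preincubated 30 min with compound, then NADPH (0.016 mM) and alpha-KG (2 mM) added; 80 min at RT, pH 7.5. Remaining NADPH coupled via diaphorase/resazurin to fluorescence (540/590 nm); concentration-response curves normalized to no-enzyme control.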
B2AR arrestin – recruits beta-arrestin to the human beta2-adrenergic receptor; P07550; beta-arrestin recruitment to beta2AR, cell-based reporter; Potency, µM (highest dose often 46.1 µM), for the others: at the top dose activation, hits mostly activators; actives 0.02% (n = 330,000); AID 492947;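 note: potency is the fitted concentration of half-maximal effect; 0% = DMSO controls and full agonism = EC100 isoproterenol or metaproterenol; nearly all actives have a fitted effect of over 65% in size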
D3 ag – agonists of human D3 dopamine receptor; D3R DiscoveRx beta-arrestin cells, luminescence, 90 min; P35462; actives 0.58% (n = 410,000); max activation, %; in the data active = max activation above about 30%; note: 0% is about no effect
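Agonist mode: compounds and dopamine controls were applied to plated cells for 90 min at 37 degrees C after an overnight attachment at 1500 cells/well. Luminescent read-out followed 30 - 60 minutes at room temperature with DiscoveRx detection reagent.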
IDH1 autofl – interferes with resorufin fluorescence in IDH1 counter-screen; shares compounds with mIDH1 inhibitor; Resorufin detection reagent fluorescence interference, cell-free; inhibition of signal, % at 51.2 µM; 750 tested, under 10 active;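 note: 0% = wells with normal resorufin and full inhibition = wells lacking resorufin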
WT IDH1 inh – wild-type IDH1 (human) inhibition counterscreen. shares compounds with mIDH1 inhibitor. WT IDH1 enzyme, NADPH diaphorase/resazurin fluorescence. Potency, µM (highest dose often 115 µM), for the others: at the top dose activity change, negative = inhibition, usual class: inhibitors. actives 9% (n = 750). AID 623995;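 note: potency is the fitted concentration of half-maximal effect; 0% = full WT IDH1 enzyme control and full inhibition = no enzyme wells; nearly all actives have a fitted effect of over 55% in size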
IDH1 R132H conf – inhibits human mutant IDH1 enzyme in cherrypick confirmation. Potency, µM (series often up to 76.6 µM), for the others: at the top dose activity change, negative = inhibition, usual class: inhibitors. shares compounds with mIDH1 inhibitor. AID 624002. IDH1 R132H enzyme, NADPH diaphorase/resazurin fluorescence. actives 83% (n = 750); note: potency is the fitted concentration of half-maximal effect; nearly all actives have a fitted effect of over 50% in size
Starred values were filed as active, the others as inactive; ? = inconclusive; nt = not tested or not shown. Unless noted, calls come from the whole dose curve; as a rule, active = well fitted curve in the direction sought with a large enough effect; inconclusive = small, poorly fitted or top-dose-only effect, or another doubt; inactive = no such curve, though single readings can be large; an effect the other way counts as inactive or inconclusive.

SMILES | D3 antag | a7 integrin act | mIDH1 inhibitor | B2AR arrestin | D3 ag | IDH1 autofl | WT IDH1 inh | IDH1 R132H conf
CCOC(=O)CSC1=NC(=O)/C(=C/c2ccc(OC)cc2)S1 | -12 | -60% | 52µM* | 0% | -3 | 2 | ? | 45µM*
Cc1ccc(CCNC(=O)c2ccc(CNS(=O)(=O)c3ccc(F)cc3)cc2)cc1 | nt | nt | -3% | nt | -5 | nt | nt | nt
Cc1cc(C)cc(Nc2cc(-c3ccccc3)nc(C)n2)c1 | nt | nt | 2% | nt | 22 | nt | nt | nt
O=C(Nc1ccc(N2CCCCCC2)cc1)c1cccc(S(=O)(=O)N2CCOCC2)c1 | 5 | -31% | 9% | -1% | 1 | nt | nt | nt
O=C(CSCc1cnn(-c2ccccc2)c1-n1cccc1)Nc1ccc(F)cc1F | nt | nt | -21% | nt | -20 | nt | nt | nt
CC(=O)c1cccc(N(C(=O)c2ccco2)C(C(=O)NC2CCCCC2)c2ccc(C)o2)c1 (configuration not stated) | 3 | ? | ? | 0% | -2 | 1 | 1% | 40µM*
O=C(CCl)c1ccc(Cc2ncc(C(F)(F)F)cc2Cl)s1 | 0 | -20% | ? | 0% | 3 | -12 | ? | 22µM*
Nc1nonc1C(=O)OCC(=O)N1CCOCC1 | -5 | 15% | 11% | 0% | 1 | nt | nt | nt
Nc1c(S(=O)(=O)O)cc(NC(=O)c2ccccc2)c2c1C(=O)c1ccccc1C2=O | -23 | 14% | ? | -1% | -9 | -14 | 28µM* | 14µM*
CCOC(=O)c1c(NC(=O)/C=C/C(=O)O)sc(C)c1-c1ccc(C)c(C)c1 | -1 | 0% | 23µM* | 0% | 1 | -4 | ? | 45µM*
CC(=O)c1ccc(N2C(=O)N(Cc3cc(C)ccc3C)c3ccccc3S2(=O)=O)cc1 | nt | nt | 8% | nt | 4 | nt | nt | nt
Cc1noc(NS(=O)(=O)c2ccc(NS(=O)(=O)c3ccc(C(C)(C)C)cc3)cc2)c1C | 0 | -7% | 40µM* | nt | -5 | 9 | -7% | 11µM*
CCN1CC=C2C(C#N)=C(N)C(C#N)(C#N)C(c3cc(Cl)ccc3Cl)C2C1 (configuration not stated) | -90* | -45% | ? | 0% | -18 | 3 | 6% | -17%
O=C(Nc1ccc(S(=O)(=O)N2CCOCC2)cc1)c1ccc2c(c1)S(=O)(=O)c1ccccc1C2=O | -7 | 9% | ? | -1% | -5 | 3 | 5% | 4µM*
COc1ccc(NC(=O)C(NC(=O)/C=C\c2ccc3c(c2)OCO3)c2ccc(OC)cc2)cc1 (configuration not stated) | nt | nt | 9% | nt | -17 | nt | nt | nt
CCCCNc1nc2c(c(=O)n(Cc3ccc(Cl)c(Cl)c3)c(=O)n2C)n1C | nt | nt | -11% | nt | 5 | nt | nt | nt
O=C(O)C1CCN(c2ccc(S(=O)(=O)N3CCCCC3)cc2[N+](=O)[O-])CC1 | -12 | 0% | 2% | 0% | -4 | nt | nt | nt
CC1(C)Oc2ccc3ccc(=O)oc3c2/C(=C/Nc2ccccn2)C1=O | 26 | 3% | 29µM* | 0% | 8 | -7 | 39% | 11µM*
O=C(O)CCCCCN1C(=O)/C(=C/c2cn(-c3ccccc3)nc2-c2cccs2)SC1=S | 15 | -31% | ? | nt | -11 | -2 | 1% | 35µM*
CCN(CC)C(=O)c1sc2c(c1C)c(=O)n(-c1ccccc1)c(=O)n2Cc1c(C)cc(C)cc1C | nt | nt | 40µM* | nt | 2 | -5 | -5% | 35µM*
Cc1c(N=Nc2ccc(O)cc2)c(=O)n(-c2ccccc2)n1C | -30 | 0% | 15% | 0% | 3 | nt | nt | nt
Cc1ccc(C(C(=O)NC2CCCCC2)N(C(=O)Cc2c[nH]c3ccccc23)c2ccccc2)o1 (configuration not stated) | 31 | -25% | ? | -1% | -17 | -9 | -12% | 7.1µM*
Cc1ccc(-n2c(=O)c3c(C)c(C(=O)N(C)C)sc3n(Cc3ccccc3C)c2=O)cc1C | nt | nt | ? | nt | 0 | -5 | 2% | 22µM*
COc1cccc(OC)c1C(=O)Oc1ccc2c(c1)O/C(=C\c1ccncc1)C2=O | -8 | -54% | ? | 0% | -1 | -3 | 2% | 20µM*
O=C(c1cccc([N+](=O)[O-])c1)N1CCN(c2ccc(Nc3ccccc3)nn2)CC1 | nt | nt | -2% | nt | 9 | nt | nt | nt
SMILES | D3 antag | a7 integrin act | mIDH1 inhibitor | B2AR arrestin | D3 ag | IDH1 autofl | WT IDH1 inh | IDH1 R132H conf
COC(=O)c1cc(Nc2nc3ccccc3nc2NS(=O)(=O)c2ccc(C)cc2)ccc1Cl | nt | nt | 7% | nt | 5 | nt | nt | nt
CC(=O)NC1=NC(=O)/C(=C/c2cn(C(C)=O)nc2-c2ccccc2)S1 | 0 | ? | -8% | 0% | -1 | nt | nt | nt
CCOc1ccc(NC(=O)c2c[nH]n3c(=O)cc(C4CCN(C(=O)OC(C)(C)C)CC4)nc23)cc1 | 11 | -22% | 52µM* | -1% | 9 | -13 | 50µM* | 25µM*
Cc1ccc(-c2nn3c(-c4ccccc4C)nnc3c3ccccc23)cc1 | nt | nt | 40µM* | nt | 10 | 1 | -2% | 22µM*
CCC(=O)N1CCc2cc(CNS(=O)(=O)c3ccc(Cl)s3)ccc21 | nt | nt | 7% | nt | 6 | nt | nt | nt
Cc1ccsc1C(=O)N1CCC1(C)C(=O)NCc1cccnc1 (configuration not stated) | 0 | nt | nt | nt | 4 | nt | nt | nt
O=C1CSC2(C(=O)N(Cc3ccccc3)c3ccccc32)N1c1ccc(Cl)cc1 (configuration not stated) | nt | nt | ? | nt | -7 | 3 | 11% | 25µM*
Cc1cccc(N=C2NC(=O)/C(=C/c3cccn3C)S2)c1 | -26 | 14% | 6% | 3% | -11 | nt | nt | nt
CC1=NOC(=O)/C1=C\c1ccc(-c2ccc(Br)cc2)o1 | -6 | -42% | 21µM* | 0% | 3 | 1 | ? | 22µM*
COc1ccccc1OCCCOc1c(C)cc(C)cc1Br | 6 | -18% | 5% | -1% | 4 | nt | nt | nt
CCC1C2CN(C(C)=O)CC=C2C(C#N)=C(N)C1(C#N)C#N (configuration not stated) | ? | 17% | ? | -1% | -8 | -8 | 38% | 45µM*
COc1ccc(N(C)C(=O)c2ccc3c(Cl)c4c(nc3c2)CCCC4)c(OC)c1 | -14 | -3% | ? | 0% | -4 | -7 | 0% | 40µM*
Cc1ccccc1-c1noc(-c2nnn(-c3ccccc3C)c2N)n1 | nt | nt | -17% | nt | 2 | nt | nt | nt
